Reference: publication PMC5540273 (PLoS ONE, 2017)

Columns and labels:
Conditions in all cases: concentration: 1 μM, replicates: in singlicate; n = 1
PFTAIRE2 = tested on: PFTAIRE2
PFTK1 = tested on: T1, PFTK1
T1 construct: gene CDK14

PHKG1 = tested on: PHKG1
PHKG2 = tested on: PHKG2
PIK3C2B = tested on: PIK3C2B
PIK3C2G = tested on: PIK3C2G
PIK3CA = tested on: PIK3CA
PIK3CB = tested on: PIK3CB
PIK3CD = tested on: PIK3CD
PIK3CG = tested on: PIK3CG
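Also: KINOMEscan kinase panel screen.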

| Structure (SMILES) | %Inh (PFTAIRE2) [%] | %Inh (PFTK1) [%] | %Inh (PHKG1) [%] | %Inh (PHKG2) [%] | %Inh (PIK3C2B) [%] | %Inh (PIK3C2G) [%] | %Inh (PIK3CA) [%] | %Inh (PIK3CB) [%] | %Inh (PIK3CD) [%] | %Inh (PIK3CG) [%] |
| --- | --- | --- | --- | --- | --- | --- | --- | --- | --- | --- |
| Fc1ccc(-c2nc3n(c2-c2ccncc2)CCS3)cc1 [GI98581] | 11 | 16 | 0 | 0 | 92.7 | 0 | 91.9 | 0 | 0 | 81 |
| O=C1NC(=O)C(c2ccc(Cl)cc2)=C1Nc1ccc(O)cc1 [SB-340867] | 13 | 0 | 0 | 0 | 0 | 0 | 0 | 0 | 0 | 17 |
| CNc1nc(-c2ccc3c(N)n[nH]c3c2)cc(N2C[C@@H](C(=O)NC3CCCCC3)OC[C@H]2C)n1 [GSK2375584] | 13 | 25 | 3 | 13 | 0 | 0 | 4 | 34 | 0 | 9 |
| COC(=O)C(NC(=O)NC1CCN(c2ccnc(Nc3ccc(F)cc3)n2)C1)c1ccccc1 (stereo not shown) [GSK1379712] | 14 | 17 | 0 | 0 | 14 | 0 | 1 | 5 | 23 | 9 |
| COc1ccc(Nc2nccc(N3CCC(NC(=O)C(C)c4ccc(Cl)cc4)CC3)n2)cc1 (stereo not shown) [GSK1379812] | 8 | 5 | 0 | 16 | 15 | 0 | 21 | 22 | 0 | 12 |
| CNCc1ccc2nc(NC(=O)c3ccc(C(C)(C)C)cc3)cn2c1 | 6 | 0 | 5 | 0 | 91.5 | 0 | 89 | 16 | 22 | 40 |
| CCn1c(-c2c(N)noc2C)nc2cnccc21 [SB-737856] | 15 | 33 | 0 | 0 | 1 | 0 | 0 | 100 | 3 | 0 |
| Cc1ccc(NC(=O)Nc2ccc(Cl)c(C(F)(F)F)c2)cc1-c1ccc(C(=O)Nc2ccncc2)cc1 [GSK1398470] | 21 | 0 | 23 | 4 | 0 | 2 | 9 | 0 | 0 | 10 |
| Cc1ccc(-c2nc(Nc3ccncc3)c3ccccc3n2)s1 [GSK189015] | 22 | 28 | 9 | 0 | 0 | 0 | 0 | 0 | 0 | 0 |
| COc1ccc(CSc2nnc(-c3ccc4nccn4c3)o2)cc1C(F)(F)F | 0 | 4 | 0 | 0 | 21 | 12 | 15 | 11 | 29 | 32 |
| CCn1c(-c2ccccc2)nc2cnccc21 [SB-733416] | 0 | 27 | 0 | 0 | 0 | 0 | 0 | 0 | 13 | 0 |
| COc1ccc(Nc2nccc(N3CCC(NC(=O)C(C)c4ccc(Cl)cc4)C3)n2)cc1 (stereo not shown) [GSK1379735] | 0 | 28 | 4 | 0 | 0 | 0 | 0 | 0 | 0 | 0 |
| CC(=O)c1c(C)c2cnc(Nc3ccc(N4CCNCC4)cn3)nc2n(C2CCCC2)c1=O | 0 | 5 | 10 | 12 | 0 | 0 | 3 | 0 | 0 | 12 |
| Cc1ccccc1Cn1ccn2c(=O)cc(N3CCOCC3)nc12 [GSK2269905] | 0 | 12 | 0 | 0 | 0 | 0 | 0 | 99.9 | 57 | 0 |
| CNC(=O)c1ccc(C)c(-n2c(C)cc(OCc3ccc(F)cc3F)c(Br)c2=O)c1 | 0 | 8 | 5 | 0 | 0 | 0 | 0 | 0 | 0 | 0 |
| Cc1c(Cn2c3ccccc3n3c(=O)cc(N4CCOCC4)nc23)cccc1C(F)(F)F [GSK2306394] | 14 | 21 | 12 | 18 | 9 | 3 | 1 | 98.4 | 52 | 0 |
| COc1nccc(-c2c(-c3ccc(F)cc3)ncn2CCCN2CCOCC2)n1 [SB-282852] | 0 | 0 | 13 | 0 | 8 | 8 | 0 | 0 | 0 | 37 |

| Structure (SMILES) | %Inh (PFTAIRE2) [%] | %Inh (PFTK1) [%] | %Inh (PHKG1) [%] | %Inh (PHKG2) [%] | %Inh (PIK3C2B) [%] | %Inh (PIK3C2G) [%] | %Inh (PIK3CA) [%] | %Inh (PIK3CB) [%] | %Inh (PIK3CD) [%] | %Inh (PIK3CG) [%] |
| --- | --- | --- | --- | --- | --- | --- | --- | --- | --- | --- |
| CC(=O)c1c(C)c2cnc(Nc3ccn(C)n3)nc2n(C2CCCC2)c1=O | 0 | 0 | 0 | 2 | 0 | 0 | 0 | 0 | 18 | 61 |
| COC(=O)c1cccc(NC(=O)NC2CCN(c3ccnc(Nc4ccc(F)cc4)n3)C2)c1 (stereo not shown) [GSK1379725] | 5 | 16 | 0 | 0 | 0 | 0 | 0 | 0 | 0 | 0 |
| CS(=O)(=O)CCNCc1nc(-c2ccc3ncnc(Nc4ccc(OCc5ccccc5)c(Cl)c4)c3c2)cs1.Cl [GW582764] | 7 | 3 | 0 | 0 | 0 | 0 | 0 | 0 | 0 | 0 |
| Cl.Cl.Cl.N#Cc1ccc(CCNc2nccc(-c3cccc(CN4CCNCC4)c3)n2)cc1 [GSK2137462] | 16 | 14 | 25 | 23 | 0 | 0 | 1 | 13 | 0 | 12 |
| O=C(Nc1n[nH]c2nc(-c3cccs3)c(Br)cc12)C1CC1 [SB-735297] | 18 | 14 | 0 | 0 | 0 | 0 | 0 | 22 | 0 | 10 |
| Cc1ccc(NC(=O)Nc2ccc(Cl)cc2)cc1-c1ccc(C(=O)Nc2ccncc2)cc1 [GSK1398472] | 0 | 12 | 0 | 0 | 0 | 0 | 0 | 36 | 0 | 0 |
| CCc1ccc(-c2ccc3c(c2)-c2n[nH]cc2S(=O)(=O)N3C)cc1 | 0 | 0 | 0 | 0 | 0 | 0 | 0 | 0 | 0 | 0 |
| COc1ccc2cc(-c3nc(-c4ccccc4C(C)C)[nH]c3-c3ccncc3)ccc2c1 [SB-660566] | 12 | 17 | 0 | 0 | 0 | 0 | 0 | 0 | 0 | 0 |
| COC(=O)C(Cc1ccccc1)NC(=O)NC1CCN(c2ccnc(Nc3ccc(F)cc3)n2)C1 (stereo not shown) [GSK1379714] | 14 | 0 | 2 | 0 | 0 | 73 | 0 | 0 | 27 | 1 |
| CC(=O)c1cccc(NC(=O)NC2CCN(c3ccnc(Nc4ccc(F)cc4)n3)C2)c1 (stereo not shown) [GSK1379710] | 26 | 14 | 0 | 1 | 0 | 0 | 0 | 0 | 24 | 7 |
| Nc1cccc(-c2ccc3c(N)n[nH]c3c2)n1 [GSK2192730] | 20 | 0 | 0 | 6 | 5 | 0 | 18 | 0 | 0 | 15 |
| CC[C@@H]1CO[C@H](C(=O)Nc2ccccc2)CN1c1cc(-c2ccc3c(N)n[nH]c3c2)nc(NC)n1 [GSK2376236] | 23 | 28 | 0 | 11 | 0 | 0 | 0 | 0 | 0 | 6 |
| Nc1nccc(-c2c(-c3ccc(F)cc3)ncn2C2CCN(Cc3ccccc3)CC2)n1 [SB-219980] | 5 | 0 | 1 | 0 | 17 | 52 | 0 | 4 | 35 | 7 |
| O=c1cc(N2CCOCC2)nc2n(Cc3cccc(Cl)c3Cl)c3ccccc3n12 [GSK2299009] | 29 | 19 | 7 | 3 | 0 | 0 | 7 | 97.5 | 3 | 1 |
| O=c1cc(N2CCOCC2)nc2n(Cc3ccccc3F)ccn12 [GSK2297428] | 0 | 23 | 0 | 0 | 2 | 0 | 6 | 94.5 | 32 | 24 |
| CN1c2ccc(-c3ccc(C(N)=O)cc3)cc2-c2[nH]ncc2S1(=O)=O | 0 | 0 | 0 | 14 | 0 | 0 | 0 | 0 | 0 | 0 |
| COc1ccc(Nc2nccc(-c3ccc(NC(=O)c4cc5cc(F)ccc5[nH]4)cc3)n2)cc1 [GSK1229496] | 0 | 13 | 0 | 0 | 0 | 0 | 0 | 0 | 0 | 2 |
